Experimental data from PubChem BioAssay.
Activity calls are given as the source filed them.

How the values were obtained:
[1] = E. coli DRC41 culture turbidity changes, primary screen, E. coli filamentation inducer project, strain DRC41, OD650, 48 h (AID 1152);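 note: E. coli MC1000 strain DRC41 lacking acrAB efflux pump and sulA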; conditions: E. coli DRC41 (acrAB sulA), higher = more signal, called active from +8 up or from −8 down
[2] = small-molecule binders of probe aLefty1, primary screen, biochemical, small-molecule microarray, 635/667 nm fluorescence (AID 1153); conditions: higher = more signal;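 note: score merges spot fluorescence with signal-to-noise ratio from the scanned slide images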
[3] = PSAC antagonists in infected red cells, primary screen, cell-based, P. falciparum Indochina, OD700, 1 h (AID 1154); conditions: P. falciparum Indochina infected RBC osmotic lysis, higher = more signal, called active from +8 up or from −8 down
[4] = PSAC antagonists in infected red cells, primary screen, cell-based, P. falciparum Indochina, OD700, 2 h (AID 1155);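 note: lysis reports solute entry through the parasite surface anion channel PSAC; channel blockers reduce lysis of infected cells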; conditions: P. falciparum Indochina infected erythrocytes, osmotic lysis OD700; higher = more signal, called active from +8 up or from −8 down
[5] = osmotic lysis modulators in infected erythrocytes, primary screen, PSAC antagonist project, cell-based, P. falciparum Indochina, OD700, 3 h (AID 1156); conditions: higher = more signal, called active from +8 up or from −8 down
[6] = PSAC antagonists in infected red cells, primary screen, cell-based, P. falciparum Indochina, OD700, 18 h (AID 1157); conditions: P. falciparum Indochina infected erythrocytes, osmotic lysis OD700, 18 h; higher = more signal, called active from +8 up or from −8 down
[7] = modulators of S6 phosphorylation in cells, primary screen, cell-based, A549, cytoblot, luminescence, serum-stimulated (AID 1158); conditions: A549 phospho-S6 cytoblot, 5 h, higher = more signal;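 note: serum-stimulated A549 lung adenocarcinoma cells; signal is phosphorylated S6 detected by cytoblot immunostaining with HRP secondary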
[8] = target: NADPH oxidase 2 (Homo sapiens) (UniProt P04839); experiment: NOX2-dependent H2O2 signal modulators, primary screen, NOX inhibitor project, cell-based, HEK293-NOX2, PMA-stimulated, Amplex Red fluorescence (AID 1159); conditions: 45 min, higher = more signal, called active from +8 up or from −8 down; note: test concentration not given here
Chain of NADPH oxidase 2 (Homo sapiens) (P04839 whole entry, looked up): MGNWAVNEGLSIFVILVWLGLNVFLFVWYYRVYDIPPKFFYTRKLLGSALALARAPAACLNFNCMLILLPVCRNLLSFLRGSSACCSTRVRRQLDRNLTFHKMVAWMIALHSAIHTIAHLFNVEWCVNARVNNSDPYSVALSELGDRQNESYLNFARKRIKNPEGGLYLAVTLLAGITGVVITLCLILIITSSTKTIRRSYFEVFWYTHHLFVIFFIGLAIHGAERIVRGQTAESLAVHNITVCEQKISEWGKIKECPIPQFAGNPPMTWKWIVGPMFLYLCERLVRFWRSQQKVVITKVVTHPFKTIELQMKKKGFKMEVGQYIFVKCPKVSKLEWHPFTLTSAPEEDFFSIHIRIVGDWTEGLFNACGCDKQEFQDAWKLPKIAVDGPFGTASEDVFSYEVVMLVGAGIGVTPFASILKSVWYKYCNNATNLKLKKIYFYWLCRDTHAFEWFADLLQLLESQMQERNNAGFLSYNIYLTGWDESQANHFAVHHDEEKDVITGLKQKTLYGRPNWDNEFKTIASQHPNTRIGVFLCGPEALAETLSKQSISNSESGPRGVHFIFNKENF

[9] = target: NADPH oxidase 4 (Homo sapiens) (UniProt Q9NPH5); experiment: NOX4-dependent H2O2 signal modulators, primary screen, NOX inhibitor project, cell-based, HEK293-NOX4, tetracycline-induced, Amplex Red fluorescence (AID 1160); conditions: 45 min, higher = more signal, called active from +8 up or from −8 down
Chain of NADPH oxidase 4 (Homo sapiens) (Q9NPH5 whole entry, looked up): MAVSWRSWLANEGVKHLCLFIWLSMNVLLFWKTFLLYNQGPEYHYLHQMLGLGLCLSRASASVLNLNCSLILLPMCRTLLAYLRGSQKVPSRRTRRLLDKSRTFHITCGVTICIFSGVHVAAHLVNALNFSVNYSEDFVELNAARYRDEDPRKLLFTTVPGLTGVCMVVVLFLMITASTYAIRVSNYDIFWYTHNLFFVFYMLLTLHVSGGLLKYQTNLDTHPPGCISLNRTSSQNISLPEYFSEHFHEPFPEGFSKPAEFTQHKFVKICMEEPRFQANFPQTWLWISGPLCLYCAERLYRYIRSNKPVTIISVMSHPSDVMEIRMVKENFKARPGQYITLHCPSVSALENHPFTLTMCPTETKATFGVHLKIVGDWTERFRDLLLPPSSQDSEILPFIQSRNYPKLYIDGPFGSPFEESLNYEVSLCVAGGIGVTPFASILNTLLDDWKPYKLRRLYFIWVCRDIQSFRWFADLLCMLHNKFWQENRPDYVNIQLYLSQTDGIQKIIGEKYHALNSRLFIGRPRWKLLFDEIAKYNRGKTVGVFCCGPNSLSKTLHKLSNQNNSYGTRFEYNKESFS

[10] = target: NADPH oxidase 5 (Homo sapiens) (UniProt Q96PH1); experiment: NOX5-dependent H2O2 signal modulators, primary screen, NOX inhibitor project, cell-based, HEK293-NOX5, Amplex Red fluorescence (AID 1161); conditions: HEK293-NOX5, ionomycin, 45 min, higher = more signal
Chain of NADPH oxidase 5 (Homo sapiens) (Q96PH1 whole entry, looked up): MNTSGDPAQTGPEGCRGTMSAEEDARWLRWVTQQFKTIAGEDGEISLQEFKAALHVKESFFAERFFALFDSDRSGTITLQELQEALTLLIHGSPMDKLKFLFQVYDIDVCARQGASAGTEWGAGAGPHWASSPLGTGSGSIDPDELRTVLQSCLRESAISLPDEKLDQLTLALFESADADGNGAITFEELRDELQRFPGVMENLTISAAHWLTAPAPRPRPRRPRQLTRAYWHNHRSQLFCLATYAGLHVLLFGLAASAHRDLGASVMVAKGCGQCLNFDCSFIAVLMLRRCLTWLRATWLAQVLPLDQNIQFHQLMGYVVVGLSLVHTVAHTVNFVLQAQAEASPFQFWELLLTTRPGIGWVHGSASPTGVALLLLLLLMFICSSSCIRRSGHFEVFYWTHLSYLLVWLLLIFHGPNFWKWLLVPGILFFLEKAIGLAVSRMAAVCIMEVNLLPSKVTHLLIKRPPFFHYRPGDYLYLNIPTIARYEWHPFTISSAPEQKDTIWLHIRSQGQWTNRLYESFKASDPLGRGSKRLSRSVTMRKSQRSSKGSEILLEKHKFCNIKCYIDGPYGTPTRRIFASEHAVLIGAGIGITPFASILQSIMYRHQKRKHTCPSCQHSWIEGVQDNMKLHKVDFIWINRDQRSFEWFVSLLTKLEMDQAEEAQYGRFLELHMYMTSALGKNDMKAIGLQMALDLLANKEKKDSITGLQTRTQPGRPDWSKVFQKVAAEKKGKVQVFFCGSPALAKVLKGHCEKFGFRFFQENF

[11] = A549 cell viability effects, profiling panel, calcein-AM fluorescence, 48 h, basal (AID 1162); conditions: higher = more signal; note: test concentration not given here
[12] = adipocyte viability effects, profiling panel, cell-based, 3T3-L1 adipocytes, calcein-AM fluorescence, 48 h, basal (AID 1163); conditions: 3T3-L1 adipocytes viability, higher = more signal; note: test concentration not given here
[13] = HepG2 cell viability effects, profiling panel, calcein-AM fluorescence, 48 h, basal (AID 1164); conditions: higher = more signal; note: test concentration not given here
[14] = MM1S cell viability effects, profiling panel, calcein-AM fluorescence, 48 h, basal (AID 1165); conditions: higher = more signal;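 note: viability of MM1S multiple myeloma cells under basal unstimulated conditions; test concentration not given here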
[15] = basal RPMI8226 viability, no added stimulus, profiling panel, cell-based, calcein-AM fluorescence, 48 h, PK04 Diversity Set (AID 1166); conditions: RPMI8226 myeloma viability, higher = more signal;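 note: cells grown under basal conditions without added stimulus; test concentration not given here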
[16] = basal HepG2 mitochondrial membrane potential changes, profiling panel, cell-based, JC-1 fluorescence, 24 h, 100 nL compound (AID 1167); conditions: higher = more signal; note: test concentration not given here
[17] = basal 3T3-L1 adipocyte mitochondrial potential changes, profiling panel, cell-based, JC-1 fluorescence, 3T3-L1 adipocytes, 24 h, 100 nL compound (AID 1168); conditions: JC-1 mitochondrial fluorescence, higher = more signal, called active from +8 up or from −8 down; note: test concentration not given here
[18] = basal RPMI8226 mitochondrial membrane potential changes, profiling panel, cell-based, JC-1 fluorescence, 24 h, 100 nL compound (AID 1169); conditions: RPMI8226 myeloma, JC-1 mitochondrial potential fluorescence, higher = more signal; note: test concentration not given here
[19] = basal MM1S mitochondrial membrane potential changes, profiling panel, cell-based, JC-1 fluorescence, 24 h, 100 nL compound (AID 1170); conditions: higher = more signal; note: test concentration not given here
[20] = A549 lung cancer cell viability effects, profiling panel, resazurin fluorescence, 24 h, PK04 Diversity Set (AID 1171); conditions: higher = more signal, called active from +8 up or from −8 down; note: test concentration not given here

Compound	z-score [1]	composite z-score [2]	z-score [3]	z-score [4]	z-score [5]	z-score [6]	z-score [7]	z-score [8]	z-score [9]	z-score [10]	z-score [11]	z-score [12]	z-score [13]	z-score [14]	z-score [15]	z-score [16]	z-score [17]	z-score [18]	z-score [19]	z-score [20]
NC(=O)NCC#Cc1ccc2c(c1)[C@]1(C(=O)N2)[C@H](C(=O)Nc2nc3ccccc3s2)[C@H]2C(=O)O[C@H](c3ccccc3)[C@H](c3ccccc3)N2[C@@H]1c1ccccc1OCCO	1.07 (inactive)	1.33	1.39 (inactive)	0.831 (inactive)	1.18 (inactive)	-0.247 (inactive)	1.76	0.643 (inactive)	-0.228 (inactive)	-3.4	-0.38	2.01	0.374	-0.513	-1.12	-3.23	2.92 (inactive)	-0.517	-0.815	0.28 (inactive)
O=C1C2C=CC(C(O)c3cccc4ccccc34)N(Nc3ccccc3F)C2C(=O)N1c1ccccc1 (stereo not given)	-0.875 (inactive)	0.419	3.49 (inactive)	1.34 (inactive)	-0.481 (inactive)	1.05 (inactive)	-0.607	-0.26 (inactive)	-2.65 (inactive)	-1.21	-1.05	-1.47	-0.231	0.121	-0.345	-1.86	-0.794 (inactive)	0.355	-1.68	-0.232 (inactive)
COCCOC(=O)N1C(=O)[C@@]2(c3cc(C#CCC(C(=O)OC)C(=O)OC)ccc31)[C@H](C(=O)N1CCN(c3ncccn3)CC1)[C@H]1C(=O)O[C@H](c3ccccc3)[C@H](c3ccccc3)N1[C@@H]2c1ccccc1OCCO	-0.646 (inactive)	0.312	3.14 (inactive)	1.55 (inactive)	0.391 (inactive)	0.533 (inactive)	0.0555	1.45 (inactive)	0.851 (inactive)	1.3	0.0182	0.462	-0.481	-0.748	0.297	1.37	1.39 (inactive)	-0.182	-1.2	-0.174 (inactive)
[N-]=[N+]=NCc1ccccc1[C@@H]1OC(c2ccc(OCCCO)cc2)=N[C@]1(Cc1ccccc1)C(=O)NCC(O)CO (stereo not given in full)	-0.0722 (inactive)	0.484	13.5 (active)	1.15 (inactive)	0.942 (inactive)	0.123 (inactive)	-0.319	-0.847 (inactive)	1.7 (inactive)	-0.0855	0.939	-1.16	0.78	-1.07	-0.596	-0.474	-0.672 (inactive)	-0.596	-0.471	0.424 (inactive)
O=C(N1CCCCC1)[C@]1(Cc2ccccc2)N=C(c2ccc(OCCCO)cc2)O[C@@H]1c1ccccc1	-0.834 (inactive)	0.446	28 (active)	20.6 (active)	0.696 (inactive)	1.28 (inactive)	2.33	-2.82 (inactive)	-1.37 (inactive)	-1.7	-1.69	1.16	-2.04	-3.35	-4.43	-1.06	-0.515 (inactive)	-1.26	-2.03	0.528 (inactive)
O=C1NC(=O)C2C1C=CC(C(O)c1cccs1)N2Nc1ccc(Cl)cc1Cl (stereo not given)	-0.713 (inactive)	-0.012	2.33 (inactive)	1.32 (inactive)	-0.0207 (inactive)	1.34 (inactive)	-0.27	-0.483 (inactive)	-4.81 (inactive)	-1.57	-0.599	-0.191	-0.165	-1.71	-0.884	-2.1	0.0583 (inactive)	0.236	-0.219	-0.523 (inactive)
CCCCCCc1nc(-c2cc(C)c(OC)c(C)c2)cc2c1[Si](C(C)C)(C(C)C)OC2	0.488 (inactive)	0.147	0.827 (inactive)	-0.0892 (inactive)	0.193 (inactive)	-0.351 (inactive)	0.296	-5.61 (inactive)	-1.72 (inactive)	-3.75	-0.194	1.29	0.117	-1.12	-1.11	-0.48	-0.385 (inactive)	-0.547	-0.288	1.1 (inactive)
COc1cc(C(O)C2C=CC3C(=O)NC(=O)C3N2Nc2ccccn2)cc(OC)c1OC (stereo not given)	-1.57 (inactive)	0.19	0.0115 (inactive)	0.297 (inactive)	-0.928 (inactive)	0.409 (inactive)	-1.21	-1.42 (inactive)	-3.26 (inactive)	-2.9	-0.928	-0.66	-1.31	-0.494	0.611	-1.2	-0.524 (inactive)	-0.0982	-0.0424	-0.706 (inactive)
COCCOC(=O)N1C(=O)[C@@]2(c3ccccc31)[C@H](c1ccccc1OCCO)N1[C@H](c3ccccc3)[C@H](c3ccccc3)OC(=O)[C@H]1[C@@H]2C(=O)N1CCN(c2ncccn2)CC1	-0.102 (inactive)	0.0402	4.19 (inactive)	2.16 (inactive)	0.98 (inactive)	1.49 (inactive)	-0.248	-0.652 (inactive)	-0.44 (inactive)	0.183	-0.588	-0.678	-0.478	-1.7	-0.949	0.323	0.665 (inactive)	-0.929	-1.36	-1.05 (inactive)
